Compound activity: PubChem BioAssay, NMMLSC
RPL19A-GFP yeast: alters RPL19A-GFP fluorescence in TOR pathway yeast screen; S. cerevisiae RPL19A-GFP strain, flow cytometry, 3 h; active compounds read low; percent response vs DMSO, % at 10 µM; 330,000 compounds, 0.3% hits; AID 2025;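 active = percent response vs DMSO below 50%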;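 also: median channel GFP fluorescence of the barcoded RPL19A-GFP strain; ratio of sample median GFP to plate DMSO average so 100% = DMSO; lower means less RPL19A-GFP as with rapamycin TOR inhibition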
Myeloid diff MLP: promotes myeloid progenitor differentiation; ER-HoxA9 myeloid progenitors, lysozyme-GFP differentiation, flow cytometry; calls only at 10 µM; 360,000 compounds, 1% hits; AID 624256;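 active = normalized GFP-positive differentiation at or above the plate's own cutoff, the solvent-only control mean plus 3 SD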;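 also: cells exposed to compound for four days before flow analysis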
CIT2 TOR yeast: alters CIT2-GFP fluorescence in TOR pathway yeast screen; S. cerevisiae CIT2-GFP strain, flow cytometry, 3 h; 100 means same as DMSO wells; GFP response vs DMSO, % at 10 µM; 320,000 compounds, 0.065% hits; AID 2029;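 active = GFP response relative to DMSO above a set limit, near the screen mean plus 3 SD, cut at about 150% in these data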;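 also: ratio of well median GFP fluorescence to mean of DMSO wells on the plate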
MEP2 TOR yeast: modulators of TOR pathway MEP2-GFP in S. cerevisiae; GFP response vs DMSO, % at 10 µM; S. cerevisiae MEP2-GFP strain, flow cytometry GFP, 3 h; 100% = DMSO control level; 330,000 compounds, 0.51% hits; AID 2016;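 active = GFP response versus DMSO above a set limit, roughly screen mean plus 3 SD, cut at about 180% in these data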;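 also: median GFP fluorescence of the barcode-gated MEP2-GFP cells per well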
AGP1-GFP MLPCN: alters AGP1-GFP fluorescence in TOR pathway yeast screen; S. cerevisiae AGP1-GFP multiplex flow cytometry, 3 h; GFP as percent of DMSO wells; GFP response vs DMSO, % at 10 µM; 320,000 compounds, 0.02% hits;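 active = GFP response relative to DMSO above a set limit, near screen average plus 3 SD, cut at about 150% in these data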;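 also: median GFP channel fluorescence of the gated AGP1 strain per well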
LAP4-GFP MLPCN: yeast TOR pathway LAP4-GFP modulation; S. cerevisiae LAP4-GFP multiplex, flow cytometry GFP, 3 h; median GFP as percent of DMSO wells; 320,000 compounds, 0.34% hits; GFP response vs DMSO, % at 10 µM;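 active = GFP response vs DMSO above a set limit, about the screen mean plus 3 SD, cut at about 150% in these data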
Myeloid diff CP1: promotes myeloid progenitor differentiation. shares compounds with Myeloid diff MLP. ER-HoxA9 myeloid progenitors, GFP/Mac1 double-positive flow. calls only. 2,300 compounds, 2% hits;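 active = share of green or green-and-red cells above 9 and 9% in run 1 or 4 and 3% in run 2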
GFP autofluor: compound fluorescence in myeloid differentiation counter-screen | shares compounds with Myeloid diff MLP | ER-HoxA9 myeloid progenitors, no estrogen, GFP autofluorescence flow cytometry; vehicle wells 0%, positive control 100% | fluorescence response, % (no concentration beside the values) | 2,300 compounds, 7.4% hits | AID 651707;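 active = over 5% cells positive for green fluorescent reporter, or over 2% positive for both it and APC stain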;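 also: range taken on the double positive population between DMSO and positive control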
Numbers without * were called inactive; i = inactive; ? = inconclusive; . = no result shown; + = active, no number. In the library only some 1.8% were active in any assay of this set; here they are far more common.

SMILES | RPL19A-GFP yeast | Myeloid diff MLP | CIT2 TOR yeast | MEP2 TOR yeast | AGP1-GFP MLPCN | LAP4-GFP MLPCN | Myeloid diff CP1 | GFP autofluor
CCCC(=O)NC(=S)Nc1ccc(N2CCOCC2)c(Cl)c1 | 93.0 | i | 89.7 | 99.4 | 85.6 | 86.0 | i | 0.0
C=CC(=O)NC(C)(C)Cc1ccccc1 | 97.0 | i | 104.9 | 98.4 | 99.4 | 100.2 | . | .
CN(CC(=O)Nc1cccc(F)c1)CC(=O)NC(c1ccccc1)c1ccccc1 | 94.0 | i | 92.7 | 103.8 | 95.0 | 108.0 | . | .
CCN1CCN(CC(=O)Nc2cc3c(cc2C(C)=O)OCO3)CC1 | 99.1 | i | 106.9 | 105.1 | 101.9 | 101.0 | . | .
O=C(CCn1c(=O)sc2ccccc21)Nc1ccon1 | 97.2 | i | 100.6 | 96.7 | 98.9 | 102.4 | . | .
COc1ccc(-c2ccc([C@H]3[C@@H]4C=CCC[C@@]4(C)C(=O)N3Cc3ccccc3)c(F)c2)cc1 | 100.2 | i | 97.5 | 102.5 | 100.8 | 98.0 | i | 0.0
Cc1cc(NC(=O)CSc2nc(C3CC3)nc3sc(C)c(C)c23)no1 | 100.5 | i | 106.3 | 110.4 | 106.1 | 106.3 | i | 2.7*
COc1ccccc1CNc1nc(NCc2ccc(C(C)C)cc2)c2sccc2n1 | . | i | . | . | . | . | i | 0.0
Cc1cccc(Cn2ncc(Cl)c(Cl)c2=O)c1 | ? | i | ? | ? | ? | ? | i | 0.0
COC(=O)CSc1nnc(CNc2ccc(OC)cc2)n1C | 97.8 | + | 95.4 | 100.8 | 100.9 | 101.6 | i | 0.3
NC(=O)NNC1=Nc2cccc3cccc1c23 | 107.7 | i | 90.6 | 110.0 | 100.0 | 94.1 | i | 0.0
Cn1c(=O)oc2cc(NC(=O)CCl)ccc21 | 96.9 | i | 95.6 | 94.9 | 103.6 | 100.7 | i | 0.5
Cc1ccc(S(=O)(=O)/N=C(\N)Nc2nc(C)c3cc(C)c(C)cc3n2)cc1 | 100.3 | i | 104.3 | 106.3 | 108.3 | 98.8 | i | 0.0
Cc1ccc(/C=C/c2onc(C)c2S(=O)(=O)N2CCC(C(=O)N3CCCCC3)CC2)cc1 | 97.3 | i | 94.7 | 97.8 | 112.7 | 98.2 | i | 0.0
CC1CC(C)CN(c2ncc3c(n2)CC(c2ccc(Cl)cc2)CC3=O)C1 (stereo unspecified) | 97.0 | i | 95.8 | 99.4 | 98.0 | 103.2 | i | 0.2
NS(=O)(=O)c1ccc(NC(=O)CCc2ccccc2)cc1 | 105.2 | i | 107.6 | 106.8 | 110.6 | 106.3 | i | 0.3
COc1ccc(CCC(=O)Nc2cccc(S(=O)(=O)N3CCCCCC3)c2)cc1OC | 101.2 | i | 101.3 | 96.4 | 104.9 | 96.2 | . | .
CCc1ccc(CNCc2ccc(OCC(O)CN(C)Cc3ccccc3)cc2)nc1 (stereo unspecified) | 101.1 | + | 97.7 | 107.1 | 108.4 | 95.3 | i | 1.1
O=c1cnnc(Nc2ccc(F)cc2)[nH]1 | 97.2 | i | 125.4 | 103.7 | 98.8 | 103.0 | . | .
COC(=O)c1c(NC(=O)CN2C(=O)C(=O)N(C(C)C)C2=O)sc(C)c1C | 97.0 | i | 98.4 | 100.6 | 97.8 | 99.8 | . | .
COc1cc(COCC(O)CN2CCN(CCN3C(=O)c4cccc5cccc(c45)C3=O)CC2)cc(OC)c1OC (stereo unspecified) | 98.6 | + | 98.5 | 101.6 | 98.2 | 97.7 | i | 0.9
COc1cc(S(=O)(=O)n2ccc(C)n2)c(OC)cc1Cl | 94.6 | + | 101.4 | 102.1 | 100.4 | 98.7 | i | 0.0
NC(N)=NC(=O)c1nc(Cl)c(N2CCCCCC2)nc1N | 99.3 | i | 79.1 | 103.4 | 90.4 | 117.9 | . | .
Cc1cccc(NC(=S)N(C)C2CCCCC2)c1 | 98.5 | i | 93.7 | 105.1 | 102.3 | 116.7 | i | 0.0
